VACV Venus inh: qHTS for Stage-Specific Inhibitors of Vaccinia Orthopoxvirus: Venus Reporter Primary qHTS | hit rate 0.46% among 330,000 | AID 720580, 2013 | Potency, µM (series often up to 36.5 µM), without a hit: top-dose activity change, negative = inhibition, actives largely listed as inhibitors | Vaccinia virus Venus reporter expression, fluorescence; calls by dose curve; tested in A549 cells; further: on the % scale 0 is the no-effect control and ±100 the full control effect; nearly all actives have a fitted effect of over 30% in size
Pf growth 96h: Primary qHTS for delayed death inhibitors of the malarial parasite plastid, 96 hour incubation. P. falciparum luciferase reporter growth, 96 h. Potency, µM (series often up to 28.7 µM), for inactives: at the top dose activity change, negative = inhibition, actives largely listed as inhibitors. hit rate 6.9% among 320,000; further: on the % scale 0 is the no-effect control and ±100 the full control effect
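Parasite growth measured via integrated firefly luciferase reporter in P. falciparum. Infected erythrocytes at 2% hematocrit, 0.05% parasitemia final were treated 96 hours at 37 C under 5% CO2, and luminescence was read.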
Vaccinia mCherry: qHTS for Stage-Specific Inhibitors of Vaccinia Orthopoxvirus: mCherry Reporter Primary qHTS; Vaccinia virus mCherry reporter infection, fluorescence; Potency, µM (doses to about 36.5 µM), for inactives: top-dose activity change, negative = inhibition, actives largely listed as inhibitors; hit rate 0.63% among 310,000; calls by dose curve; tested in A549 cells; further: on the % scale 0 is the no-effect control and ±100 the full control effect; nearly all actives have a fitted effect of over 35% in size
Pf growth 48h: Primary qHTS for delayed death inhibitors of the malarial parasite plastid, 48 hour incubation; AID 504832, 2011; P. falciparum luciferase growth in erythrocytes, 48 h; hit rate 5.9% among 310,000; Potency, µM (series often up to 28.7 µM), for the others: at the highest dose activity change, negative = inhibition, hits mostly inhibitors; further: on the % scale 0 is the no-effect control and ±100 the full control effect
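Cell-based growth assay: transgenic P. falciparum expressing firefly luciferase, cultured in red cells within RPMI 1640 containing 0.5% w/v Albumax, 24 mM bicarbonate and gentamycin. A drop in luciferase activity indicates inhibition.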
NS1 function inh: qHTS Assay for Inhibitors of Influenza NS1 Protein Function; Potency, µM (titrated, usually from 46.1 µM), inactives show at the top dose activity, positive = more growth; hit rate 0.4% among 270,000; AID 2326, 2010; calls by dose curve; further: actives are rising curves; nearly all actives have a fitted effect of over 50% in size
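Compounds were scored for reversing the slow growth caused by influenza A NS1 in S. cerevisiae, measured by optical density at 600 nm. Assay medium contained 2% galactose at pH 6.0; NS1-free yeast of the same strain were the positive control.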
HCV inh: qHTS Assay for Inhibitors of Hepatitis C Virus (HCV) | Potency, µM (series often up to 41.8 µM), for inactives: at the top dose activity change, negative = inhibition, hits mostly inhibitors | hit rate 3.4% among 340,000 | Huh7.5.1 HCVcc-Cre infection, luciferase reporter, 44 h; further: on the % scale 0 is the no-effect control and ±100 the full control effect
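Cells seeded at 1,000/well and cultured 4 h, then compounds added followed by HCVcc-Cre virus (~0.5 moi). After 44 h further culture, luciferase substrate was added, plates held 15 min at room temperature, and luminescence read for 15 sec.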
An asterisk follows results filed as active; i = inactive; ? = inconclusive; . = no result given; [ ] = remark or other dose. Shown are actives, neighbours in structure and some others; about 11% of the full set was active somewhere. Unless noted, the call rests on the fitted dose curve; in most records, active means well fitted inhibition curve with a large enough effect; inconclusive means small, poorly fitted or top-dose-only effect, or another doubt; inactive means no such curve, though single readings can be large or run the other way. Potency means the concentration at half of the fitted maximal effect.

SMILES	VACV Venus inh	Pf growth 96h	Vaccinia mCherry	Pf growth 48h	NS1 function inh	HCV inh
COc1ccccc1NS(=O)(=O)c1ccc(C(=O)NCC2(N(C)C)CCCCC2)cc1	-19.4%	?	i	?	.	-13.6%
CCOc1ccccc1NC(=O)c1cc2c(Cl)nc3ccccc3c2s1	13.2%	.	8.1%	.	.	.
COc1ccc(NC(=O)[C@@H]2[C@@H]3C(=O)N(C4CCCCC4)C(=O)[C@@H]3C3c4ccccc4C=CN32)cc1 (some centres not stated)	12.8%	14.7µM*	.	7.38µM*	?	-10.4%
Cc1ccc(Nc2nc(N)c([N+](=O)[O-])c(NCc3ccco3)n2)cc1	?	11.7µM*	-11.0%	0.2%	11.2%	?
CC(C)N(C(=O)[C@H]1CC(CC(=O)NCCc2ccccn2)C(=O)N2CCc3c([nH]c4ccccc34)[C@]12C)C(C)C (some centres not stated)	-23.3%	.	-13.9%	.	.	-9.0%
CCN(CC)CC(=O)n1c2c(c3ccccc31)CCCC2	-29.7%	30.8%	.	-3.8%	6.1%	-10.1%
Cc1cc(C#Cc2c(-c3ccccc3)n(C)c3ccccc23)ccc1F	6.9%	5.86µM*	-2.9%	?	14.0%	-13.4%[8.37 µM]
COc1ccc(C2C(C(=O)NCc3ccccn3)c3ccccc3C(=O)N2C)cc1OC (configuration not stated)	.	26.3%	.	?	1.1%	9.4%
COc1ccc(-c2[nH]ncc2CN2CCSCC2)c(OC)c1	-3.4%	11.7µM*	-5.5%	-0.9%	4.2%	-4.7%
CCOc1ccc(S(=O)(=O)Nc2nc3ccccc3nc2N2CCN(C)CC2)cc1	-18.1%	3.7µM*	.	7.4%	-62.3%	8.7%
O=C(Nc1ccncc1)c1cc2ccccc2cc1O	?	8.28µM*	?	?	.	?
O=C(Nc1ccc(-n2ccc(C(F)(F)F)n2)cc1)c1cccs1	-20.7%	?	i	?	-46.3%	-16.4%
C=CCN1C=C2C(=O)C(C)(OC(=O)C3CCCC3)C(=O)C=C2C=C1c1ccsc1 (configuration not stated)	-11.4%	?	-18.4%	?	9.9%	-58.0%
CC(=O)Nc1ccc(OCc2nnc(-c3ccccc3)o2)cc1	-0.1%	3.7µM*	-13.8%	28.3%	-9.0%	5.4%
Cc1ccc(S(=O)(=O)N(C)CC(=O)Nc2cccc3c2CCCC3)cc1	-25.9%	?	-6.8%	0.6%	-0.5%	-15.8%
Cc1c(CC(=O)NCCCC(=O)O)c(=O)oc2cc3c(cc12)CCC(C)(C)O3	-6.5%	?	-4.1%	2.62µM*	3.2%	11.8%
COc1cccc(CNC(=O)c2c(OC)cc(=O)n3c2CCN(C(=O)C2CC24CCCC4)CC3)c1 (configuration not stated)	3.7%	.	-10.0%	.	.	.
COc1cccc(NC(=O)CN(C)C(=O)CC(C)c2ccccc2)c1 (configuration not stated)	-12.7%	?	-15.5%	-1.8%	8.2%	-4.7%
CCOc1ccc(C(=O)NC(=S)N2CCN(c3ccc(C(F)(F)F)cc3[N+](=O)[O-])CC2)cc1	-11.4%	?	-14.0%	4.5%	4.8%	-0.4%
C=C(C)CSc1nc2c(cc1C#N)CCC2	.	14.7µM*	.	-2.8%	-65.6%	?
O=C(CN1CC[n+]2c(-c3ccccc3)csc21)c1ccc(Br)cc1	.	?	.	7.38µM*	?	?
CC(=O)Nc1ccc(S(=O)(=O)N[C@H](C(=O)O)C(C)C)cc1	4.9%	-29.4%	.	3.9%	-10.9%	3.5%
COc1cc(CC(=O)Nc2cccc(SC)c2)cc(OC)c1OC	-5.8%	?	i	-23.6%	.	14.1µM*
NC(=S)n1[nH]c(-c2ccc([N+](=O)[O-])cc2)c(N=Nc2ccccc2[N+](=O)[O-])c1=O	.	28.7%	.	1.6%	.	-3.7%
COCCN(CCOC)S(=O)(=O)c1ccc(C(=O)Nc2sc3c(c2C(N)=O)CCCCC3)cc1	-18.2%	211.6%	i	73.5%	3.7%	0.0%

Bioassay records: PubChem, National Center for Advancing Translational Sciences (NCATS)
